Results filed as inconclusive are left out. Activity calls are given as the source filed them. Rule for the calls, unless noted: active = hit-call score of the fitted dose curve at least 0.9, where 1 is the maximum; inactive = score below 0.9.

Experiment [1] is described as follows: CCTE_Shafer_MEA_dev_burst_rate: CCTE's Neural Network Formation Assay for Burst Rate, Shafer Lab (AID 2284042).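 For AC50: potency for loss of burst rate below DMSO control.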 The essentials: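 Developmental network assay measuring how 12-day exposure of rat cortical neuron cultures alters bursting on extracellular MEA recordings. Values are AUC of well-mean burst rate across four recording days, relative to DMSO vehicle.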

Experiment [2] in a line: CCTE_Shafer_MEA_dev_bursting_electrodes_number: CCTE's Neural Network Formation Assay for Number of Bursting Electrodes, Shafer Lab (AID 2284043; active = hit-call score of the fitted dose curve at least 0.9, where 1 is the maximum;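 for AC50: potency is for loss of bursting electrodes relative to DMSO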). The essentials:
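Primary rat cortical neurons plated on 16-electrode MEA wells, exposed from day 0 with compound renewed at DIV 5 and 9. Electrodes bursting ≥1 burst per 2 min counted on days 5, 7, 9 and 12; trapezoidal AUC across days, fitted for loss versus DMSO.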

The nature of experiment [3]: CCTE_Shafer_MEA_dev_per_burst_interspike_interval: CCTE's Neural Network Formation Assay for Burst Interspike Interval, Shafer Lab (AID 2284044).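 For AC50: potency for a decrease of within-burst interspike interval below DMSO level.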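 Note: mean spike spacing inside bursts as AUC over recordings on days 5 7 9 12.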 The essentials: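 Spontaneous activity of maturing rat cortical networks is recorded on DIV 5, 7, 9 and 12 under chronic compound exposure beginning at plating. Endpoint: burst interspike interval well-mean, collapsed into trapezoidal AUC and fitted in the negative direction relative to DMSO.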

Experiment [4] in a line: CCTE_Shafer_MEA_dev_burst_duration_mean: CCTE's Neural Network Formation Assay for Mean Burst Duration, Shafer Lab (AID 2284045).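 For AC50: curve fitted for loss meaning shorter burst duration than DMSO.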 The essentials:
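Primary rat cortical neurons on 48-well 16-electrode MEA plates, exposed from day 0 with renewal at DIV 5 and 9; spontaneous activity recorded on days 5, 7, 9, 12. Well-mean burst duration across bursting electrodes, collapsed as trapezoidal AUC; DMSO baseline.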

Experiment [5] can be described thus: CCTE_Shafer_MEA_dev_interburst_interval_mean: CCTE's Neural Network Formation Assay for Mean Interburst Interval, Shafer Lab (AID 2284046).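 Note: well-mean interburst interval of bursting electrodes as AUC over four recording days; curve fitted for decrease in interburst interval relative to DMSO.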 The essentials:
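Network formation assay in primary rat cortical cultures, exposed from DIV 0 to 12. Mean interburst interval per well, integrated as AUC over four recordings.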

Experiment [6] is described as follows: CCTE_Shafer_MEA_dev_inter_network_spike_interval_mean: CCTE's Neural Network Formation Assay for Mean Inter-network Spike Interval, Shafer Lab (AID 2284047).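 For AC50: potency for a decrease in mean inter-network spike interval below DMSO.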 The essentials: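 Compound was given at plating to primary rat cortical neurons and renewed with full medium changes on DIV 5 and 9. Extracellular activity was recorded on days 5, 7, 9, 12; AUC values were fitted for loss relative to DMSO control.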

A short description of experiment [7]: CCTE_Shafer_MEA_dev_network_spike_number: CCTE's Neural Network Formation Assay for Number of Network Spikes, Shafer Lab (AID 2284048).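 For AC50: fit as a loss of signal meaning fewer network spikes than DMSO.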 The essentials: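 Primary rat cortical neurons on PEI/laminin 48-well MEA plates, dosed from plating day 0 for 12 days, renewed at DIV 5 and 9. Network spike counts recorded DIV 5, 7, 9, 12, collapsed as trapezoidal AUC; DMSO baseline.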

The nature of experiment [8]: CCTE_Shafer_MEA_dev_spike_duration_mean: CCTE's Neural Network Formation Assay for Mean Spike Duration, Shafer Lab (AID 2284051).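 For AC50: potency for a decrease in mean network spike duration versus DMSO.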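 Note: mean network spike duration pooled as area under curve over DIV 5 to 12 recordings.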 The gist of the method: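 With DMSO as baseline, loss of mean network spike duration was scored from extracellular recordings of rat cortical neurons on MEA plates. Exposure spanned plating to DIV 12; the four recording days were collapsed into one AUC value.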

Experiment [9] is described as follows: CCTE_Shafer_MEA_dev_network_spike_duration_std: CCTE's Neural Network Formation Assay for Standard Deviation of Network Spike Duration, Shafer Lab (AID 2284052).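 Note: area under curve of spike duration SD across recording days 5 to 12; hits are decreases in network spike duration SD versus DMSO vehicle.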 The essentials:
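Developing networks of rat cortical neurons were exposed over twelve days in vitro on 48-well MEA plates. Trapezoidal AUC of recordings (DIV 5–12) was analysed for signal loss relative to DMSO vehicle.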

A short description of experiment [10]: CCTE_Shafer_MEA_dev_per_network_spike_spike_number_mean: CCTE's Neural Network Formation Assay for Mean Number of Spikes in a Network Spike, Shafer Lab (AID 2284053). The essentials: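 First, rat cortical cells (1.5 x 10^5/well) were seeded onto MEA wells; second, dosing began at plating and was refreshed on DIV 5 and 9; finally, network-spike spike counts across DIV 5–12 were summarized as AUC.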

A short description of experiment [11]: CCTE_Shafer_MEA_dev_per_network_spike_spike_percent: CCTE's Neural Network Formation Assay for Percent of Spikes in a Network Spike, Shafer Lab (AID 2284054). The gist of the method: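 Rat primary cortical neurons were grown on 48-well MEA plates (16 electrodes/well), exposed from plating day 0 through day 12, with treatment renewed on DIV 5 and 9. Percent of spikes within 0.05 s network-spike peaks was measured, summarised as AUC across days 5, 7, 9, 12.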

Experiment [12] is described as follows: CCTE_Shafer_MEA_dev_active_electrodes_number: CCTE's Neural Network Formation Assay for Number of Active Electrodes, Shafer Lab (AID 2284040; active = hit-call score of the fitted dose curve at least 0.9, where 1 is the maximum;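 for AC50: potency for loss of active electrodes versus DMSO so lower counts are hits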). The essentials: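 Rat cortical primary cultures, 1.5 x 10^5 cells/well, PEI-coated MEA, laminin drop. Continuous exposure DIV 0–12; full media/compound change DIV 5, 9. Readout: electrodes with mean firing ≥5 spikes/min; AUC across days; loss vs DMSO.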

The next experiment has as its system DIO2 (gene 1734). As to the kind of experiment: CCTE_GLTED_hDIO2: CCTE's human Deiodinase 2 (DIO2) Inhibition Assay, Great Lakes Toxicology and Ecology Division (GLTED) Lab (AID 2284050; active = hit-call score of the fitted dose curve at least 0.9, where 1 is the maximum). The gist of the method:
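In this cell-free test, chemicals are exposed to human deiodinase type 2 for 3 hours. Released iodide is determined spectrophotometrically via the Sandell-Kolthoff method, and signal loss relative to DMSO is fitted.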

In a further experiment the test system is DIO3 (gene 1735). As to the kind of experiment: CCTE_GLTED_hDIO3: CCTE's human Deiodinase 3 (DIO3) Inhibition Assay, Great Lakes Toxicology and Ecology Division (GLTED) Lab (AID 2284055; active = hit-call score of the fitted dose curve at least 0.9, where 1 is the maximum;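 note: potency is for inhibition seen as loss of released iodide signal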). The gist of the method:
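Enzyme activity is tracked as iodide release from substrate by recombinant human DIO3 over 3 h with chemical present. A second Sandell-Kolthoff step converts iodide to an absorbance signal, fitted relative to DMSO.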

Experiment [13] is described as follows: CCTE_Shafer_MEA_dev_LDH: CCTE's Lactate Dehydrogenase Assay for Cytotoxicity in the Neural Network Formation Assay, Shafer Lab (AID 2284068; active = hit-call score of the fitted dose curve at least 0.9, where 1 is the maximum;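 note: exposure for twelve days from plating with re-dosing on DIV 5 and 9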). The essentials: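 Developing rat cortical networks on MEA plates are exposed to compound for 12 days from plating. LDH activity is measured spectrophotometrically, with DMSO as baseline.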
A short description of experiment [14]: CCTE_Shafer_MEA_dev_AB: CCTE's Alamar Blue Assay for Cytotoxicity in the Neural Network Formation Assay, Shafer Lab (AID 2284083; active = hit-call score of the fitted dose curve at least 0.9, where 1 is the maximum;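 note: resazurin reduction fluorescence as viability of cultured neurons; twelve days of exposure from plating with re-dosing on DIV 5 and 9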). The essentials:
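Cytotoxicity companion to the developmental MEA: primary rat cortical neurons, 12-day exposure starting day 0, compound refreshed DIV 5 and 9; resazurin fluorescence, fitted against DMSO vehicle.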
For orientation: Alamar Blue is a resazurin reagent that responds to reducing activity.

Experiment [15] in a line: UKN5_HCS_SBAD2_cell_viability: Viability Assessment in the University of Konstanz (UKN) Leist Lab Neurite Outgrowth Assay in human iPSC-derived immature Dorsal Root Ganglia Neurons (UKN5) (AID 2284056). The essentials:
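iPSC-derived immature peripheral neurons (SBAD2) seeded on Matrigel with CHIR99021, SU5402 and DAPT, dosed 1 h later for 24 h. Viability from Hoechst H-33342 and calcein-AM live staining, high-content imaging; bidirectional fit versus DMSO.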

The nature of experiment [16]: UKN5_HCS_SBAD2_neurite_outgrowth: University of Konstanz (UKN) Leist Lab Neurite Outgrowth Assay in human iPSC-derived immature Dorsal Root Ganglia Neurons (UKN5) (AID 2284070). The settings on record: actives raise or lower the signal. The gist of the method:
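SBAD2 neurons, 24 h compound treatment, calcein-AM neurite area via HCS imaging; DMSO baseline, gain or loss of signal.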

On to `CN(CCO)S(=O)(=O)C(F)(F)C(F)(F)C(F)(F)C(F)(F)C(F)(F)C(F)(F)C(F)(F)C(F)(F)F`, for which the outcome in experiment [1], in experiment [2], in [3], in [4], in experiment [5] and in [6] was inactive. Moreover, the call in [7], in experiment [8], in experiment [9], in [10] and in experiment [11] was inactive.
By AC50 is commonly meant the concentration giving half of the maximal activity seen. For `O=C(O)C(F)(F)OC(F)(F)C(F)(F)OC(F)(F)C(F)(F)OC(F)(F)C(F)(F)C(F)(F)C(F)(F)F`, the outcome in experiment [12], in [1], in experiment [3], in experiment [4], in experiment [5] and in experiment [6] was inactive. The compound was classed as inactive in [7], in experiment [8], in experiment [9], in experiment [10], in experiment [11] and in experiment [13]. For the same compound, the compound was called inactive in experiment [14]. The half-maximal activity concentration (AC50) was 60.5 µM (active) in the experiment with DIO2 (gene 1734) and 37.1 µM (active) in the experiment on DIO3 (gene 1735).
Turning to `FCOC(C(F)(F)F)C(F)(F)F`, the result in experiment [12], in experiment [1], in [2], in [3], in experiment [4] and in [5] was inactive. The call in experiment [6], in experiment [7], in [8], in [9], in experiment [10] and in [11] was inactive. Besides, in experiment [14], the result was inactive.
Take `O=C(CC(=O)C(F)(F)C(F)(F)C(F)(F)F)c1cccs1`: the half-maximal activity concentration (AC50) is 8.83 µM (active) in experiment [12]; 8.13 µM (active) in experiment [2]; 5.43 µM (active) in [5]; 7.7 µM (active) in experiment [8]; 3720 nM (active) in [10]; 3.48 µM (active) in [11]. The AC50 in experiment [13] is 8.63 µM (active); in experiment [14], 9.02 µM (active). Also, the call in [1], in [3], in [4], in experiment [6], in [7] and in experiment [9] was inactive.
For the compound `FC(F)=C(F)C(F)(F)C(F)(F)C(F)(F)C(F)F`, the outcome in experiment [1], in [3], in experiment [4], in experiment [5], in [6] and in [7] was inactive. The compound was called inactive in [8], in experiment [9], in experiment [10] and in [11].
On to `CN(Cc1cnc2nc(N)nc(N)c2n1)c1ccc(C(=O)N[C@@H](CCC(=O)O)C(=O)O)cc1`, for which the AC50 is 0.0303 µM (active) in [12]; 36.5 nM (active) in experiment [1]; 0.0209 µM (active) in [2]; 2.98 µM (active) in experiment [3]; 72.8 nM (active) in [4]; 0.136 µM (active) in [5]. The AC50 in [6] is 30.8 nM (active); in experiment [7], 25.8 nM (active); in experiment [8] it was 0.0343 µM (active); in [9], 42.2 nM (active); in experiment [10], 25.8 nM (active); in [11], 0.0253 µM (active). Besides, the AC50 in [13] was 0.00802 µM (active); in experiment [14] it was 0.0389 µM (active).
Regarding `O=C(CCCN1CCC(O)(c2ccc(Cl)cc2)CC1)c1ccc(F)cc1`, the AC50 in experiment [12] is 2.33 µM (active); in [1], 531 nM (active); in experiment [2] it was 1.65 µM (active); in experiment [3] it was 1.78 µM (active); in experiment [4] it was 1290 nM (active); in experiment [5] it was 3.12 µM (active). Further, the AC50 was 568 nM (active) in experiment [7]; 1.78 µM (active) in experiment [8]; 1880 nM (active) in experiment [9]; 753 nM (active) in experiment [10]; 2.98 µM (active) in experiment [11]; 55.6 µM (active) in experiment [15]. Moreover, the AC50 in experiment [13] is 7.35 µM (active); in [16], 20.2 µM (active). The compound was classed as inactive in experiment [6] and in experiment [14].

(Values after PubChem BioAssay (EPA / NIEHS).)
